Pf growth 96h – P. falciparum growth inhibition at 96 hour, primary screen for plastid delayed-death inhibitors | P. falciparum luciferase reporter growth, 96 h | Potency, µM (titrated, usually from 28.7 µM), most hits filed as inhibitors | 6.9% of 320,000 active | AID 504834
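P. falciparum expressing integrated firefly luciferase, in erythrocytes at 2% hematocrit, 0.05% parasitemia, incubated with compounds 96 h at 37 C, 5% CO2. Growth inhibition read as loss of luminescence; two-generation exposure targets delayed-death apicoplast inhibitors.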
HCV inhibitor – HCV inhibition; Huh7.5.1 HCVcc-Cre infection, luciferase reporter, 44 h; Potency, µM (series often up to 41.8 µM), usual class: inhibitors; 3.4% of 340,000 active; AID 651820
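Reporter virus HCVcc-Cre (~0.5 moi) infects cells exposed to compound; seeding density 1,000 cells/well with 4 h settling beforehand. Luminescence, 15 sec read, taken 44 h post-infection following a 15 min RT substrate incubation.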
AMA1-RON2 inh – inhibitors of Plasmodium falciparum AMA1-RON2 interaction. AlphaScreen AMA1-biotinylated RON2 peptide binding. Potency, µM (top dose mostly 58.2 µM), usual class: inhibitors. 0.2% of 360,000 active; note: nearly all actives have a fitted effect of over 45% in size
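AMA1 (3D7) with his tag at 25 nM final met compounds first, then biotinylated RON2 peptide at 25 nM; detection used donor plus acceptor beads, 10 µg/mL apiece, read by AlphaScreen after 30 min at room temperature.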
SARS PLpro yeast – inhibitors of SARS-CoV papain-like protease in yeast; S. cerevisiae expressing SARS-CoV PLpro, growth rescue; Potency, µM (highest dose often 32.9 µM), most hits filed as activators; 0.19% of 330,000 active; AID 485353; calls by dose curve; note: nearly all actives have a fitted effect of over 55% in size
NS1 inh – inhibitors of influenza NS1 protein function. Potency, µM (highest dose often 46.1 µM). 0.4% of 270,000 active. AID 2326; calls by dose curve; note: actives are rising curves; nearly all actives have a fitted effect of over 50% in size
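Read-out: OD600 growth recovery of NS1-expressing budding yeast. Cells grown overnight at 30C in -URA glucose medium, washed, resuspended and diluted 1:100 in 2% galactose assay medium, pH 6.0. Same strain lacking NS1 served as positive control.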
Pf growth 48h – P. falciparum growth inhibition at 48 hours (one generation); P. falciparum luciferase growth in erythrocytes, 48 h; Potency, µM (series often up to 28.7 µM), actives largely listed as inhibitors; 5.9% of 310,000 active; AID 504832
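In quantitative HTS format, infected erythrocytes bearing luciferase-reporter parasites were treated for a single generation at 37 C. Luminescence after adding detection reagent served as the growth measure.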
Numbers stand for hits; . = inactive; ? = inconclusive; / = not tested or not shown; ! = not active in a repeat; [ ] = dose if it differs, or a comment. Shown are actives, neighbours in structure and some others; about 12% of the full set was active somewhere. Unless noted, calls come from the whole dose curve; as a rule, active = well fitted curve in the direction sought with a large enough effect; inconclusive = small, poorly fitted or top-dose-only effect, or another doubt; inactive = no such curve, though single readings can be large; an effect the other way counts as inactive or inconclusive.

SMILES	Pf growth 96h	HCV inhibitor	AMA1-RON2 inh	SARS PLpro yeast	NS1 inh	Pf growth 48h
CCCC[C@@H](CNC)NC[C@H](Cc1ccc(O)cc1)NCCc1ccc(OCC)cc1	0.93µM	?	.	.	.	2.6µM
Clc1ccc(Cn2c(-c3cccnc3Cl)nc3ccccc32)cc1	?	?	.	.	.	?
Cn1ncc([N+](=O)[O-])c1C(=O)Nc1cccc2ccccc12	2.33µM	.	.	.	.	.
CCNCc1cc(Br)c(OCC(=O)Nc2ccccc2)c(OC)c1	?	10µM	.	.	.	?
CCSc1nc(C)nc2sc(C)c(C)c12	.	.	.	.	.	.
Cn1c(SCC(=O)N2CCOCC2)nc2c(c1=O)SCC2	.	.	.	.	.	.
CC1CCCN(CCCNC(=O)c2ccc3c(c2)N(Cc2ccc(F)cc2)C(=O)c2ccccc2S3=O)C1 (centres undefined)	11.7µM	?	.	?	.	13.1µM
O=C(c1ccco1)N1CCN(CCCCOc2cccc3ccccc23)CC1	?	.	.	.	.	?
COc1ccc(C(=O)N/C(=C\c2cccc3ccccc23)C(=O)NCCc2c[nH]c3ccccc23)cc1OC	5.86µM	?	.	.	?	2.94µM
Cc1ccc(Cl)cc1N1CCN(C(=O)Cc2csc(Nc3nc(=S)[nH]c4ccccc34)n2)CC1	.	?	.	.	.	.
COc1ccc(-n2c(COc3ccc4ccccc4c3)nnc2SCC(=O)NCc2ccco2)cc1	/	?	.	.	.	10.4µM
C=C(C)Cn1c(CN(C)Cc2ccccc2)nc2c1c(=O)n(C)c(=O)n2C	.	11µM	.	.	.	.
Cc1cccc(C)c1NC(=O)c1nc(S(=O)(=O)Cc2ccccc2)ncc1Cl	?	?	.	.	.	.
CC1CC(C)CN(S(=O)(=O)c2ccc(NC(=O)C3CSC4(C)CCC(=O)N34)cc2)C1 (centres undefined)	9.3µM	?	.	.	/	?
Cc1c(O)cccc1C(=O)N[C@@H](CSc1ccccc1)[C@H](O)CN1C[C@H]2CCCC[C@H]2C[C@H]1C(=O)NC(C)(C)C	?	10µM	.	.	.	6.6µM
O=C(CCC(=O)c1ccc(F)cc1)OCc1nnc(-c2ccc([N+](=O)[O-])cc2)o1	.	.	.[11.6 µM]	.	/	.
Cn1cc(CC(=O)N2CCN(c3ccccc3F)CC2)c2ccccc21	?	.	.	.	.	/
COc1ccc(NC(=O)CNC(c2ccccc2)c2ccccc2)cc1	.	.	.	.	.	.
CC(C(=O)O)N(c1ccccc1Cl)S(C)(=O)=O (centres undefined)	.	.	.	.	/	?
CN(C)C(CNC(=O)c1cc(S(=O)(=O)N(C)Cc2ccccc2)ccc1Cl)c1ccco1 (centres undefined)	?	?	.	.	/	?
CCCCN1CN(Cc2ccccc2)CNC1=S	9.28µM	.	.	?	.	.
O=C(O)[C@@H]1[C@@H]2O[C@H]([C@@H](Br)[C@H]2Br)[C@H]1C(=O)O	/	/	/	/	.	/
CCOC(=O)c1cc(-c2ccc(C)o2)nn1CCC#N	12µM	.	.	.	.	?
Cc1cc(N2CCN(C)CC2)nc2ccc(NC(=O)c3ccc4c(c3)OCO4)cc12	/	10µM	.	.	.	9.3µM
O=c1cc(CN2CCN(c3ccccc3)CC2)c2ccccc2o1	/	/	.	/	/	/
SMILES	Pf growth 96h	HCV inhibitor	AMA1-RON2 inh	SARS PLpro yeast	NS1 inh	Pf growth 48h
Cc1ccc(C)c(NC(=O)Cn2cnc3c(oc4ccccc43)c2=O)c1	?	.	.	.	/	10µM
COc1ccccc1NC(=S)NCC1CCCO1 (centres undefined)	?	.	.	.	.	.
O=C(N/N=C/c1cccnc1)c1ccc2ccccc2c1O	.	.	.	/	.	.
CC(C(=O)N1c2ccccc2CCc2ccccc21)n1nnc(-c2ccc(N(C)C)cc2)n1 (centres undefined)	.	?	.	.	.	7.4µM
CCc1ccc(OCCNc2cc(N3CCNC(C)C3)ccc2[N+](=O)[O-])cc1 (centres undefined)	?	14.1µM	.	.	/	4.65µM
COc1cc2c(oc(=O)c3cc(C)cc(OC)c32)c2c(C3OC(C)C(O)C(C)(O)C3O)ccc(O)c12 (centres undefined)	/	?	.	/	/	/
Cc1ccc(NC2Sc3ccccc3NC2=O)cc1Cl (centres undefined)	.	.	.	.	.	.
COc1ccc(C(=O)CC(=O)C(=O)Nc2cc(C)ccc2C)cc1	9.3µM	.	.	.	.	/
O=C(NCc1cccnc1)c1cn(-c2ccccc2)nc1-c1ccccc1	.	.	.	.	/	.
Cc1nc2ccc(-c3nc4ccccc4o3)cc2[nH]1	?	?	.	.	.	.
C[C@H](CO)N1C[C@H](C)[C@@H](CN(C)Cc2ccc(F)cc2)Oc2ncc(Br)cc2C1=O	/	/	.	/	/	/
CCCCN(C(=O)c1ccc2c(c1)S(=O)(=O)N=C1CCCCCN12)c1c(N)n(CCCC)c(=O)[nH]c1=O	.	.	.	.	/	.
O=C(C1CCCN(c2ncnc3c2nc2n3CCCCC2)C1)N1CCN(c2cccc(Cl)c2)CC1 (centres undefined)	?	?	.	.	.	13.1µM
COC(=O)C1=C(c2ccc(F)cc2OCc2ccccc2)C[C@@H]2CC[C@H]1N2C(=O)NCc1ccc([N+](=O)[O-])cc1	?	?	.	.	/	12µM
O=c1ccc2ccc(Oc3ccc([N+](=O)[O-])cc3Cl)cc2o1	.	11.2µM	.	.	/	.
C=CCN1CCc2nc(N)sc2CC1	6.7µM!	.[8.37 µM]	.	.	.	.
O=C(CSc1ccccc1)Nc1ccc2c(c1)OCCO2	8.3µM	.	.	.	.	.
Cc1cc2cc(CCNC(=O)c3cccc([N+](=O)[O-])c3)c(=O)[nH]c2cc1C	?	?	.	.	.	.
Cc1c(Br)ccc(NC(=O)c2ccccc2[N+](=O)[O-])c1C	.	.	.	.	.	.[5.75 µM]
C[C@H](CO)N1C[C@H](C)[C@@H](CN(C)C(=O)NC2CCCCC2)Oc2c(NS(=O)(=O)c3cn(C)cn3)cccc2C1=O	/	.	.	.	/	/
COc1ccc(OC)c(C2N(c3ccc(Cl)cc3)C(=O)C3CCCN32)c1 (centres undefined)	9.28µM	.	.	.	.	.
COc1ccc(CN(Cc2ccc(C(=O)O)cc2)C(=S)Nc2cccc(C)c2)cc1OC	?	.	.	.	/	.

Screening results as filed in PubChem.
